The structures appear in SMILES notation.

The target in test [1] is T1, Serine/threonine-protein kinase TBK1 (Homo sapiens) (UniProt Q9UHD2).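 Note: values are mean inhibition of TBK1, screened as part of the GSK published kinase inhibitor set.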
T1 sequence (whole entry): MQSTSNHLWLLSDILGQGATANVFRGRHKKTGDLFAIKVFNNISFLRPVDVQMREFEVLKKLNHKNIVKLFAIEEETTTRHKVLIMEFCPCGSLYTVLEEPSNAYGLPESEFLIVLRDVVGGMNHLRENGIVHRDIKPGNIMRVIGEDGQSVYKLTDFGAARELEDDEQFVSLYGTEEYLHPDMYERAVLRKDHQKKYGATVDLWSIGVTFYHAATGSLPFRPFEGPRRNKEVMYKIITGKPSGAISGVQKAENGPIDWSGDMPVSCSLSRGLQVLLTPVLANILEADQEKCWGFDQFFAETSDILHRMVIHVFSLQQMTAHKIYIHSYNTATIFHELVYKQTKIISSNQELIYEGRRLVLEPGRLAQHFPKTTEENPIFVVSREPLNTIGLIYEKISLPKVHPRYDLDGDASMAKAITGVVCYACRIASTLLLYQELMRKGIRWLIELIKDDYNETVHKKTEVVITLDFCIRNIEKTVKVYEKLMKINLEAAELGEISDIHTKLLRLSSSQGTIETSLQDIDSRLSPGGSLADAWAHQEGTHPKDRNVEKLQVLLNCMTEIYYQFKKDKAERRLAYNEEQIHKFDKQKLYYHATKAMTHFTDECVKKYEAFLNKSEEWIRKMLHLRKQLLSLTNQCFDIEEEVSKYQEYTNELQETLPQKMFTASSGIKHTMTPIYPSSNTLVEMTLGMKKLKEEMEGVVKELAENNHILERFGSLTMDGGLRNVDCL
To be noted: at 1 µM.

Test [2] has as its target T2, Testis-specific serine/threonine-protein kinase 1 (Homo sapiens) (UniProt Q9BXA7).
T2 sequence (whole entry): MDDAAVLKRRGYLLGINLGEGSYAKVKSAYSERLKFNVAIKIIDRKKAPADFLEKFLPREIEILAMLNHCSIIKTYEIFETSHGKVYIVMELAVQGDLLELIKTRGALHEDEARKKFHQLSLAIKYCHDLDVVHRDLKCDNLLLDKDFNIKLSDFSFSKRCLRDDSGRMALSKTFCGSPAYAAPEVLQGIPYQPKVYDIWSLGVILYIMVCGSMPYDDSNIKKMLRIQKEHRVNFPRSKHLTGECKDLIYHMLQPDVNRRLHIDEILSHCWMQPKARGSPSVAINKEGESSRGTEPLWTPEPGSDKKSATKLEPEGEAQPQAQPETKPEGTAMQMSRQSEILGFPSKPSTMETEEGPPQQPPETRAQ
The conditions noted are these: at 0.1 µM.

The target of test [3] is T2, Testis-specific serine/threonine-protein kinase 1 (Homo sapiens). To be noted: at 1 µM.
For test [4], the target named is T3, Testis-specific serine/threonine-protein kinase 2 (Homo sapiens) (UniProt Q96PF2).
T3 sequence (whole entry): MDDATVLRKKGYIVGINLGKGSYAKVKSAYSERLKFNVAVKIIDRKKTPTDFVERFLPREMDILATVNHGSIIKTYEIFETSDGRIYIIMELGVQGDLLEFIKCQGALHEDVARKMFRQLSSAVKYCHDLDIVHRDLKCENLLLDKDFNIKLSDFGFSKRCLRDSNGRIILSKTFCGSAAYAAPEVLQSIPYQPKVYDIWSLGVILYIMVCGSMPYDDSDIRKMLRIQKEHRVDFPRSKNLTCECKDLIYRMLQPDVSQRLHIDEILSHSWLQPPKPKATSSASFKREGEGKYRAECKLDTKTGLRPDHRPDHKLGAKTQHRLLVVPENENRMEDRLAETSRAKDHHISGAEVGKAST
To be noted: at 0.1 µM.

The target in test [5] is T3, Testis-specific serine/threonine-protein kinase 2 (Homo sapiens). The conditions noted are these: at 1 µM.
For test [6], the target named is Casein kinase I isoform alpha (Homo sapiens) (UniProt P48729). To be noted: at 0.1 µM.
For test [7] the target is unchanged. The conditions noted are these: at 1 µM.
The target of test [8] is Casein kinase I isoform gamma-1 (Homo sapiens) (UniProt Q9HCP0). The conditions noted are these: at 0.1 µM.
For test [9] the target is unchanged. The conditions noted are these: at 1 µM.
The target of test [10] is Casein kinase I isoform gamma-2 (Homo sapiens) (UniProt P78368). To be noted: at 0.1 µM.
For test [11] the target is unchanged. The conditions noted are these: at 1 µM.
Test [12] deals with Casein kinase I isoform gamma-3 (Homo sapiens) (UniProt Q9Y6M4). The conditions noted are these: at 0.1 µM.
Test [13] shares this target. The conditions noted are these: at 1 µM.
The target of test [14] is Cyclin-dependent kinase 1 (Homo sapiens) (UniProt P06493). The conditions noted are these: at 0.1 µM.
Test [15] has the same target. The conditions noted are these: at 1 µM.
The target of test [16] is Cyclin-dependent kinase 2 (Homo sapiens) (UniProt P24941). The conditions noted are these: at 0.1 µM.
Test [17] has the same target. To be noted: at 1 µM.
Test [18] has the same target. The conditions noted are these: at 0.1 µM. The source holds these as a separate data set.
Test [19] shares this target. The conditions noted are these: at 1 µM. The source holds these as a separate data set.
In test [20] the target is CDK3/Cyclin E (Homo sapiens) (UniProt P24864+Q00526). The conditions noted are these: at 0.1 µM.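 Note: reported percentages are mean inhibition values.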
Sequence of CDK3/Cyclin E (Homo sapiens) (P24864 whole entry, looked up): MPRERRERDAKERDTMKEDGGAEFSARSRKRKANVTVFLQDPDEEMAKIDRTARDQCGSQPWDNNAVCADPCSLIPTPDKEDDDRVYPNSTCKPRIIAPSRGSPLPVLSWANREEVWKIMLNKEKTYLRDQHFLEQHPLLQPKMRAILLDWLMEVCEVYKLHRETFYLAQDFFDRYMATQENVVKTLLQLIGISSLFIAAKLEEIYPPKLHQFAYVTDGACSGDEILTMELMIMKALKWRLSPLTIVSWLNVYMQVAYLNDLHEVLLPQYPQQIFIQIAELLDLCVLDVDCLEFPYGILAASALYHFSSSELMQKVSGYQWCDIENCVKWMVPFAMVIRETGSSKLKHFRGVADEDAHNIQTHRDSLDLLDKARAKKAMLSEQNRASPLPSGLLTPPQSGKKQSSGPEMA
Sequence of CDK3/Cyclin E (Homo sapiens) (Q00526 whole entry, looked up): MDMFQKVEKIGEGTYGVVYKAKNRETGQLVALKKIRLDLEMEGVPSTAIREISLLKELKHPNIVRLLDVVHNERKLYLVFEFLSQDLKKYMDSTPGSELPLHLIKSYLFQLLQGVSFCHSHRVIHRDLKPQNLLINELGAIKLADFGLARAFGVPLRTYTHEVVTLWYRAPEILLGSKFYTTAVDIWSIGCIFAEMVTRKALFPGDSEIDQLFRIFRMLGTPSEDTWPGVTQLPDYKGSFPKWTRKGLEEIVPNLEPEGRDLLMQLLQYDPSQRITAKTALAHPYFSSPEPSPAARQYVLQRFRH

Sequence of Casein kinase I isoform gamma-1 (Homo sapiens) (Q9HCP0 whole entry, looked up, canonical isoform): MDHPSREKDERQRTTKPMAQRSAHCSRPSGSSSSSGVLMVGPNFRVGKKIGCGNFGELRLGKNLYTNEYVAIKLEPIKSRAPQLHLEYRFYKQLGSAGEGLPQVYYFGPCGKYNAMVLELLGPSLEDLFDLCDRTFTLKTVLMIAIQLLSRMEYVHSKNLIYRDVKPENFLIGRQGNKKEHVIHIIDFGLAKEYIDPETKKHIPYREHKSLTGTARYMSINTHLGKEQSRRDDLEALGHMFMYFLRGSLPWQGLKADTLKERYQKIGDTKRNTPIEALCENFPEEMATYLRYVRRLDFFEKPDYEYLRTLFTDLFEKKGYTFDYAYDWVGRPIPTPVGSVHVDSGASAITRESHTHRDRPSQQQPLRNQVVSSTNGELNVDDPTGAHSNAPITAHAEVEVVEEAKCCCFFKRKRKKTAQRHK
Sequence of Casein kinase I isoform gamma-2 (Homo sapiens) (P78368 whole entry, looked up, canonical isoform): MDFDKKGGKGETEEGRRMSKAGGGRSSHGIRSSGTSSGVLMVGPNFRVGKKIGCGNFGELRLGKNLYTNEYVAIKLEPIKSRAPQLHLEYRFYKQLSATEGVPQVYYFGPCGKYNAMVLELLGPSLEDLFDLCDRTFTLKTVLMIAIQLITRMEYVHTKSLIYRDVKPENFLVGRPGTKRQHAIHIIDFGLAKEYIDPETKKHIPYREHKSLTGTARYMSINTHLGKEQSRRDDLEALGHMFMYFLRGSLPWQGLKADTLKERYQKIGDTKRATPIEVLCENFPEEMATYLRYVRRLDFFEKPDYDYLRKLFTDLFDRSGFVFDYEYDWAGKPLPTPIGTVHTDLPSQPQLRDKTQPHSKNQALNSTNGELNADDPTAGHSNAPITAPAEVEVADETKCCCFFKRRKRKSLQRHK
Sequence of Casein kinase I isoform gamma-3 (Homo sapiens) (Q9Y6M4 whole entry, looked up, canonical isoform): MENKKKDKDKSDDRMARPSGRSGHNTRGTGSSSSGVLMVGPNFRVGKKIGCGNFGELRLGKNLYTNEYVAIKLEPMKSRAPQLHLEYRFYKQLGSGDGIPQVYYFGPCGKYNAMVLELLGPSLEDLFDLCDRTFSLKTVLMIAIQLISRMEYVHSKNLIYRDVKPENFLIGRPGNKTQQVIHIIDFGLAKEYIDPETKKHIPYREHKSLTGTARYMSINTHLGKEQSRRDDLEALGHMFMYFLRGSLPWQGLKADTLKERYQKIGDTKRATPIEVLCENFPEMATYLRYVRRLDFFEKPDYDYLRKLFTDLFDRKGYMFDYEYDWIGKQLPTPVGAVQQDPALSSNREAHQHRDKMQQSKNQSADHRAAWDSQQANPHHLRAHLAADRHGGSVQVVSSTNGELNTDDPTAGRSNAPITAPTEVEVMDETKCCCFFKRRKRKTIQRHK
Sequence of Casein kinase I isoform alpha (Homo sapiens) (P48729 2-337 limits assumed): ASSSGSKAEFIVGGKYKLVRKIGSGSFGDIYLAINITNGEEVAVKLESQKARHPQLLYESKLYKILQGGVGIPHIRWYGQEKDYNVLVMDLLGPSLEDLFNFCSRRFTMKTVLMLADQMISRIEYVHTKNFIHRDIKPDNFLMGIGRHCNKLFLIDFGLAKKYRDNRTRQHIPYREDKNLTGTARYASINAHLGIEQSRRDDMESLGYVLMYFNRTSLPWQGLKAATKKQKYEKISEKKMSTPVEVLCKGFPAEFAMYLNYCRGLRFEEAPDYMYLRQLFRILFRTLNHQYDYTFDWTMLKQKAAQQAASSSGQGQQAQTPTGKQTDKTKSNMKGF
Sequence of Cyclin-dependent kinase 1 (Homo sapiens) (P06493 whole entry, looked up): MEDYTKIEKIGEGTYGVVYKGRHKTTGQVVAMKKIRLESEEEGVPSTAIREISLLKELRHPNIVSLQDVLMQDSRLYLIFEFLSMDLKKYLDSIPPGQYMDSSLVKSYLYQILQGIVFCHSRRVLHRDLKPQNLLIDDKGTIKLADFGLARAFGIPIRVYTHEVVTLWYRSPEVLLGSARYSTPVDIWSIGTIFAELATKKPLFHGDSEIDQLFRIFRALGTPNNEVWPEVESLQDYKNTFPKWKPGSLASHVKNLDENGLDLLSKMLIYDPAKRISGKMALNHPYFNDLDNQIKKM

Usually inhibition stands for the drop in the measured response relative to a control, in per cent. As to `CS(=O)(=O)CCN(CC#N)Cc1ccc(-c2ccc3ncnc(Nc4ccc(OCc5cccc(F)c5)c(Cl)c4)c3c2)o1`, the inhibition in test [1] was determined as 1.61%; in test [2], 1.37%; in [3] it was 1.5%; in test [4] it was 0.63%; in test [5], 1.39%; in [6], 1%. Moreover, the inhibition was 2.88% in test [7]; -2.14% in [8]; -3.1% in [9]; -1.98% in [10]; -2.18% in test [11]; -1.66% in [12]. For the same compound, the inhibition was -4.35% in test [13]; -3.13% in test [14]; -3.04% in test [15]; -1.63% in test [16]; -2.87% in [17]; -2.44% in test [18]. The inhibition was -4.09% in test [19] and -2.24% in test [20].
As for `CC(C)=Cc1cccc2c1/C(=N/Nc1ccc(S(N)(=O)=O)cc1)C(=O)N2`, the inhibition came out at 26.3% in [1]; 1.27% in test [2]; 2.47% in [3]; 0.49% in [4]; 0.88% in test [5]; 6.16% in [6]. In addition, the inhibition in test [7] was 2.83%; in [8], 0.52%; in test [9], 1.12%; in [10], 1.67%; in [11], 0.64%; in test [12] it was -0.08%. The inhibition in test [13] stood at 2.43%; in test [14], 28.7%; in test [15], 69.7%; in [16] it was 103%; in test [17], 92.4%; in test [18], 74.1%. The inhibition stood at 79.3% in [19] and 68.5% in test [20].
Regarding `COc1cc(C=NNc2ncnc3c2cnn3-c2ccccc2)ccc1O`, the inhibition is 21.5% in test [1]; 5.71% in test [2]; 1.92% in [3]; 1.3% in test [4]; -1.3% in test [5]; 4.04% in [6]. Besides, the inhibition in [7] amounted to 6.98%; in test [8], 1.27%; in test [9] it was 3.26%; in test [10] it was 2.04%; in test [11], 18.1%; in [12] it was 1.55%. For the same compound, the inhibition in test [13] came out at 5.99%; in [14], 6.11%; in [15], 35.8%; in test [16], 6.03%; in [17], 42.1%; in [18] it was 2.88%. Besides, the figures for the inhibition in [19] and in test [20] were 13.7% and 2.09%, respectively.
For `Fc1cccc(COc2ccc(Nc3ncnc4sc(-c5cccs5)cc34)cc2Cl)c1`, the inhibition is 2.3% in [1]; 0.6% in [2]; 1.28% in test [3]; 0.22% in [4]; 0% in test [5]; -0.37% in [6]. The inhibition in [7] is 2.33%; in test [8] it was 0.39%; in [9], -0.08%; in test [10], 0.42%; in test [11], 0.26%; in [12] it was -0.15%. Further, the inhibition in test [13] is 0.1%; in test [14], 0.75%; in [15] it was 1.12%; in [16] it was -0.17%; in [17], 1.85%; in test [18], 3.98%. In addition, the inhibition in test [19] was 2.92%; in test [20], -0.06%.
For `CNC(=O)c1cncc(/C=C/c2c(Cl)cccc2Cl)c1`, the inhibition was 4.76% in [1]; 3.51% in test [2]; 4.44% in [3]; 1.15% in [4]; 3.45% in test [5]; 2.31% in test [6]. The inhibition in test [7] is 6.99%; in [8], 4.49%; in test [9], 6.18%; in test [10], 2.94%; in test [11], 7.62%; in [12], 1.61%. Besides, the inhibition in test [13] was 4.59%; in test [14], -1.13%; in [15] it was -0.82%; in test [16] it was 0.92%; in test [17], -0.22%; in test [18], -0.41%. Besides, the inhibition in test [19] is 3.85%; in test [20] it was -4.75%.
Turning to `COc1cc2ncn(-c3cc(OCc4ccccc4Cl)c(C(N)=O)s3)c2cc1OC`, the inhibition in test [1] worked out at 28.7%; in test [2] it was 1.82%; in [3], 4.67%; in test [4], 0.7%; in [5], 1.63%; in test [6], 1.79%. In addition, the inhibition in test [7] was 0.67%; in [8], 0.19%; in [9] it was 1.8%; in test [10], -0.04%; in test [11], 1.68%; in [12] it was 1.38%. In addition, the inhibition in test [13] was found to be 2.71%; in [14], 1.92%; in test [15], 6.22%; in [16] it was 1.7%; in [17] it was 6.39%; in test [18], 2.24%. In addition, the inhibition in test [19] came to 5.06%; in test [20], 3.11%.
Consider `CC(=O)Nc1cccc(C#Cc2cncnc2Nc2ccc(OCc3cccc(F)c3)c(Cl)c2)n1`, for which the inhibition is -0.27% in [1]; 2.3% in test [2]; 4.75% in [3]; 0.15% in [4]; 5.54% in test [5]; 0.01% in [6]. The inhibition was -1.03% in test [7]; -1.49% in [8]; -2.35% in test [9]; -0.28% in test [10]; -2.14% in [11]; -0.5% in [12]. In addition, the inhibition in test [13] was -0.34%; in test [14], -0.13%; in test [15], -0.16%; in [16], -1.04%; in test [17] it was -0.26%; in test [18] it was -1.65%. In addition, the inhibition in test [19] is -0.18%; in [20], 1.2%.

The values above are taken from ChEMBL document CHEMBL1961873, “Compounds: GSK PKIS; Assays: Nanosyn kinase panel” (2012).
